# An excerpt weighted towards active compounds, which were near 3.2% of everything screened.
# TROY signal inh: blocks TROY-dependent signaling in reporter cells. Q293 LMP1-TROYcd NF-kB luciferase reporter, 4 h. inhibition, % at 10 µM. 360,000 tested, 0.98% active. AID 1347056;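 active = compounds whose plate-normalised and pattern-corrected inhibition of the luciferase reporter signal at the single screening dose is 50% or more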
# TWEAK-Fn14 inh: inhibitors of TWEAK-Fn14 interaction signaling; TWEAK-stimulated Fn14 reporter cells, luciferase luminescence, 8 h; inhibition, % at 10 µM; 360,000 tested, 2% active; AID 1159606; in the data active = inhibition above about 50%
# EWS-Fli block: blocks EWS/Fli oncoprotein-driven transcription | A673 NR0B1-luciferase reporter, viability-normalised | inhibition, % at 12.6 µM | 350,000 tested, 0.67% active;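 active = mean inhibition of at least 50% after viability correction, with every replicate also passing that limit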;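 also: firefly luciferase signal divided by Alamar Blue viability fluorescence both relative to DMSO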
# LMP1 NFkB inh: Epstein-Barr LMP1 NF-kappaB reporter inhibition. 350,000 tested, 0.69% active. inhibition, % at 12.5 µM. AID 504558. LMP1-induced NF-kappaB luciferase reporter cells, luminescence; in the data active = inhibition above about 41%;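 also: 0% = neutral control wells and 100% = reference inhibitor control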
# LGR2 inh: inhibitors of bursicon-induced Drosophila LGR2 receptor cAMP signaling | AID 720647 | HEK293 LGR2, CRE-luciferase, bursicon-stimulated, 4 h | inhibition, % at 9.99 µM | 380,000 tested, 0.35% active;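 active = drop in luminescence signal, shown as inhibition above about 50% in the replicate tests, limit read from the data, passing the limit was not always enough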;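 also: agonist challenge used bursicon conditioned medium at about half maximal strength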
# PAX8 inh HTS: lowers PAX8-driven luciferase in RMG-I cells. RMG-I TPO-luciferase reporter, SteadyGlo, 24 h. inhibition, % at 12.6 µM. 360,000 tested, 1.2% active. AID 652154;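 active = mean replicate inhibition at least 60% with every replicate also reaching 60%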;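 also: luciferase light reporting Pax8 driven TPO promoter activity; plate controls were median of neutral control wells for no effect and mitoxantrone controls for full effect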
# Active calls of the source: *; ? = inconclusive; . = not tested or not shown.
SMILES,TROY signal inh,TWEAK-Fn14 inh,EWS-Fli block,LMP1 NFkB inh,LGR2 inh,PAX8 inh HTS
COc1ccccc1/C=N\Nc1ccccc1[N+](=O)[O-],-40,-13,-55,-39,-59,-132
CO[C@H]1CN(C)C(=O)c2cc(NS(=O)(=O)c3ccc(Cl)cc3)ccc2OC[C@H](C)NC[C@H]1C,.,.,-4,.,-21,2
COCCNC(=O)C/C(C)=N/NC(=O)C(=O)NC1CCCCC1,9,-24,7,-2,-7,101*
Nc1c(C(=O)NCC2CCCO2)sc2nc3c(c(-c4ccco4)c12)CC/C3=C\c1ccco1 (configuration not stated),9,89*,-9,-6,.,5
CC(C)NC(=O)Nc1ccc2c(c1)CC(=O)N([C@@H](C)CO)C[C@@H](C)[C@H](CN(C)Cc1ccc(Oc3ccccc3)cc1)O2,.,.,18,.,28,45
O=C(OCc1cc2ccccc2[nH]c1=O)c1ccccn1,-9,7,.,-7,.,.
N#Cc1c(N)nc(Sc2ccc(Cl)cc2)c(C#N)c1-c1ccccc1Cl,48,58*,19,9,32,40
CC(=O)NCCNC(=O)C1(C)Cc2c(-c3ccc(NC(C)=O)cc3)ccnc2O1 (configuration not stated),4,9,-7,.,2,3
CCN(CC)c1ccc(/C=N/NC(=O)c2cccc(S(=O)(=O)N3CCOCC3)c2)c(O)c1,0,-2,26,55*,27,?
C[C@@H]1CN([C@H](C)CO)C(=O)c2ccccc2-c2ccccc2CO[C@H]1CN(C)C(=O)c1ccc(F)cc1,.,.,-4,.,.,-4
Cc1ccc(C)c(Cn2nc(-c3ccccc3)ccc2=O)c1,56*,-18,25,6,-6,16
Fc1ccc(-[n+]2nc(Nc3ccccc3)sc2-c2c(Cl)cccc2Cl)cc1,40,24,13,-4,71*,32
CC(=O)N(C)C[C@H]1Oc2cc(-c3ccccc3F)ccc2S(=O)(=O)N([C@@H](C)CO)C[C@@H]1C,.,.,-13,.,-5,.
CCNC(=O)C[C@H]1CC[C@H]2[C@@H](COc3ccc(NC(=O)C4CCCCC4)cc3C(=O)N2C)O1,.,.,0,.,17,4
CCc1ccn2cc(-c3cc(-c4ccccc4)no3)nc2c1,87*,106*,75*,70*,103*,83*
Cc1cc2nc(-c3ccc(SCc4ccc(C(=O)O)cc4)nc3)[nH]c2cc1C,52*,22,-118,-45,-41,-69
CCc1cc2c(SCC(=O)Nc3ccc(NC(C)=O)cc3)ncnc2s1,3,-18,1,8,3,8
O=C(C[C@@H]1CC[C@@H]2[C@H](COC[C@H](O)CN2Cc2cccc(F)c2)O1)NCCc1ccncc1,.,.,-11,.,-7,4
Cc1cc(C)c(C#N)c(SCC(=O)c2ccc(Cl)cc2Cl)n1,42,57*,-13,28,18,.
CC1(C(=O)NCc2ccco2)Cc2c(-c3cccc(C(F)(F)F)c3)ccnc2O1 (configuration not stated),26,15,39,.,5,10
C[C@@H]1CCCCO[C@@H](CN(C)C(=O)c2ccccc2)[C@@H](C)CN([C@H](C)CO)C(=O)c2cc(NS(=O)(=O)c3ccccc3)ccc2O1,.,.,-14,.,-1,-3
CCc1ccc(C2=NN(CCC(=O)NC(C)c3ccc4c(c3)OCCO4)C(=O)CC2)cc1 (configuration not stated),6,-6,3,0,1,14
C[C@@H]1CCCCO[C@H](CN(C)Cc2ccc(C(F)(F)F)cc2)[C@@H](C)CN([C@H](C)CO)C(=O)c2cc(NS(=O)(=O)c3ccccc3)ccc2O1,.,.,5,.,28,13
O=C(C[C@@H]1CC[C@H]2[C@@H](COC[C@@H](O)CN2S(=O)(=O)c2ccccc2Cl)O1)NCc1ccccc1Cl,.,.,-1,.,-10,-3
Cc1ccc(-n2c(-c3ccccc3)c[n+]3c2CCC3)cc1,1,1,20,4,13,52
SMILES,TROY signal inh,TWEAK-Fn14 inh,EWS-Fli block,LMP1 NFkB inh,LGR2 inh,PAX8 inh HTS
COC(=O)c1sc(NC(=S)NC(=O)c2cccc(C)c2)nc1C,26,14,-12,-4,.,13
Cc1ccc2oc(C(=O)Nc3ccc(S(=O)(=O)Nc4onc(C)c4C)cc3)c(C)c2c1,-20,-1,-2,66*,-9,8
Cc1[nH]n(-c2ccccc2)c(=O)c1N=Nc1cccc(C(=O)O)c1,-48,58*,62*,2,24,65*
CCCc1nc2sc3c(c2c(=O)n1NC(=O)c1ccco1)CC(C)(C)OC3,-37,-7,-4,-5,.,-29
COCCOC(=O)N1C(=O)[C@@]2(c3ccccc31)[C@H](c1ccccc1OCCO)N1[C@H](c3ccccc3)[C@H](c3ccccc3)OC(=O)[C@H]1[C@@H]2C(=O)NC[C@H](O)c1ccccc1,.,.,6,.,.,109*
CC(C)c1cccc(NC(=O)C[C@H]2CC[C@H]3[C@@H](COc4ccc(NC(=O)NCc5ccccc5)cc4C(=O)N3C)O2)c1,.,.,1,.,15,64*
O=C(Nc1ccccc1N1CCCC1)c1ccc([N+](=O)[O-])o1,11,5,28,-13,12,77*
C[C@@H]1CCCCO[C@@H](CN(C)C(=O)Nc2ccccc2)[C@H](C)CN([C@H](C)CO)C(=O)c2cc(NS(=O)(=O)c3ccc(F)cc3)ccc2O1,.,.,4,.,16,25
c1ccc(-c2cn(-c3ccccc3)c3ncnc(NCCCN4CCOCC4)c23)cc1,-5,11,2,4,6,18
O=C(O)c1ccc(CSc2nc3ccc(N4C(=O)C5C6C=CC(C6)C5C4=O)cc3s2)cc1 (configuration not stated),34,51*,.,-10,2,17
COc1cc(NC(=O)c2cccs2)c(C(=O)OCC(=O)c2cc(C)n(-c3ccccc3)c2C)cc1OC,-32,15,.,59*,60*,23
CC1(c2ccccc2)CCC(=O)NC1 (configuration not stated),6,6,8,3,10,8
COc1ccc(C(=O)/C(=C\c2ccco2)N2C=CC=CC2=C(C#N)C#N)cc1,-9,11,.,10,.,.
CC(C)NC(=O)Nc1ccc2c(c1)C(=O)N(C)[C@H]1CC[C@H](CC(=O)Nc3ccccc3)O[C@H]1CO2,.,.,3,.,10,1
C[C@H](CO)N1C[C@H](C)[C@@H](CN(C)CC2CC2)Oc2ccc(NS(=O)(=O)c3ccc(F)cc3)cc2CC1=O,.,.,3,.,-5,18
COc1ccc2nc(NC(=O)c3ccccc3C(=O)O)sc2c1,-15,6,3,-2,11,14
Cc1cn([C@H]2C[C@H](O)[C@@H](CNC(=O)[C@H](N)Cc3cn(COCc4ccccc4)cn3)O2)c(=O)[nH]c1=O,-18,51*,3,7,14,-7
Cc1ccccc1-c1ccc([C@H]2[C@@H](CO)N3C(=O)CN(C(=O)c4ccccc4)C[C@@H]23)cc1,.,.,-8,.,14,36
Cc1cccc(NC(=S)N=Nc2c(O)n(CN3CCOCC3)c3ccccc23)c1C,-10,50*,.,31,17,22
Cc1ccc(N(Cc2cc(=O)[nH]c3ccccc23)C(=O)CCl)c(C)c1,-4,63*,67*,47*,30,69*
O=C(C[C@@H]1C[C@@H]2c3cc(NC(=O)Nc4ccccc4F)ccc3O[C@@H]2[C@@H](CO)O1)NCC1CC1,.,.,-1,.,-5,-5
CC(=O)[C@H]1CC[C@H]2[C@@H]3CC=C4C[C@@H](OS(=O)(=O)O)CC[C@]4(C)[C@H]3CC[C@]12C,4,-7,2,0,7,-21

# Screening data from PubChem BioAssay.
